Reference: PubChem BioAssay (NCATS)
Records with an inconclusive call do not appear. Active and inactive are the calls of the source. Calls follow the shape of the dose curve; as a rule, active = well fitted curve in the direction sought with a large enough effect; inconclusive = small, poorly fitted or top-dose-only effect, or another doubt; inactive = no such curve, though single readings can be large; an effect the other way counts as inactive or inconclusive.

What was measured:
[1] = Cell Viability - LYMP1-003 - Assay at 24 hr (AID 963)
How it was run: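 Cells seeded at 2500/well, 5 hr at 37 C; compounds added; 24 hr at 37 C; CellTiter-Glo added, 30 min room temperature; luminescence read. Decrease in ATP taken as cytotoxicity, AC50 from Hill modelling.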

[2] = Cell Viability - LYMP1-003 - Assay at 40 hr (AID 964); also: series mostly up to about 92 µM; nearly all actives have a fitted effect of over 60% in size
How it was run: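 Cells were seeded at 2500 per well and incubated 5 hr at 37 C. Compounds were added across a concentration series and left 40 hr at 37 C. CellTiter-Glo was added for 30 min at room temperature before luminescence reading.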

[3] = Cell Viability - LYMP2-003 (AID 965);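 also: cells exposed to compounds for 24 h before reading; nearly all actives have a fitted effect of over 50% in size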
How it was run: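 Human lymphoblastoid LYMP2-003 cells, 2500/well, exposed to compounds for 24 h at 37 C in complete medium. Viability read as intracellular ATP by CellTiter-Glo luminescence; AC50 from Hill-equation fits of qHTS concentration-response data.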

[4] = Cell Viability - LYMP2-004 (AID 966); also: nearly all actives have a fitted effect of over 65% in size
How it was run: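 Cells seeded 2500/well, rested 5 hr at 37 C, dosed across a concentration series, incubated 24 hr at 37 C, then CellTiter-Glo added for 30 min at room temperature and luminescence read. Hill fitting gave AC50.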

[5] = Cell Viability - LYMP2-009 (AID 968); also: series mostly up to about 92 µM; nearly all actives have a fitted effect of over 55% in size
Source text: NIH Chemical Genomics Center [NCGC]
NIH Molecular Libraries Screening Centers Network [MLSCN]
National Institutes of Environmental Health Sciences [NIEHS]
National Toxicology Program [NTP]
We have developed a 1536-well cell-based assay for quantitative high throughput screening (qHTS) against a number of cell lines to determine in vitro cytotoxicity of small molecules. This particular assay uses a human lymphoblastoid cell line (LYMP2-009) purchased from Coriell Institute for Medical Research.
NCGC Assay Protocol Summary:
The CellTiter-Glo luminescent cell viability assay (Promega) is a homogeneous method to measure the number of viable cells in culture. The end point readout of this assay is based on quantitation of intracellular ATP, an indicator of metabolic activity, using the luciferase reaction. […]
Using the CellTiter-Glo luminescent cell viability assay, the amount of cellular ATP was measured in the lymphoblastoid cell line with complete culture medium following compound treatment for 24 hours. […] Library compounds were measured for their ability to cause acute toxicity in the cell line, as reflected by a decrease in intracellular ATP levels, in a concentration-dependent manner. […] AC50 values were determined from concentration-response data modeled with the standard Hill equation. […]
8. Detection; Luminescence; Viewlux plate reader […]

[6] = Cell Viability - LYMP2-011 (AID 969); also: nearly all actives have a fitted effect of over 60% in size
How it was run: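 2500 cells/well, 5 hr 37 C; compound added, 24 hr 37 C; CellTiter-Glo 30 min RT; luminescence. qHTS concentration-response, Hill-equation AC50. Tetraoctylammonium bromide positive control.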

[7] = Cell Viability - LYMP2-013 (AID 970); also: series mostly up to about 92 µM; nearly all actives have a fitted effect of over 55% in size
How it was run: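 qHTS; 2500 lymphoblastoid cells/well; 5 hr 37 C settle; cpd 24 hr 37 C; CellTiter-Glo, 30 min RT; luminescence. AC50 = Hill fit.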

[8] = Cell Viability - LYMP2-015 (AID 971); also: nearly all actives have a fitted effect of over 55% in size
How it was run: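 Luminescent ATP read-out (CellTiter-Glo) served as the viability measure after lymphoblastoid cells were exposed to compounds for 24 hours at 37 C. Concentration-response data were fitted with the Hill equation to give AC50.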

[9] = Cell Viability - LYMP2-017 (AID 972); also: series mostly up to about 92 µM; nearly all actives have a fitted effect of over 55% in size
How it was run: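 2500 cells/well, 5 h 37 C; cpd 24 h 37 C in complete medium; CellTiter-Glo, 30 min RT; luminescence (ATP). AC50 via Hill fit, qHTS.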

[10] = Cell Viability - LYMP2-019 (AID 973); also: nearly all actives have a fitted effect of over 55% in size
How it was run: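 Luminescent ATP read-out (CellTiter-Glo, 30 min room temperature) served as the viability measure after 24 hr treatment of lymphoblastoid cells at 37 C. Concentration-response data were fitted to the Hill equation for AC50.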

[11] = Cell Viability - LYMP2-021 (AID 974)
How it was run: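 Plate 2500 lymphoblastoid cells per well and incubate 5 hr at 37 C. Add compounds over a concentration range and incubate 24 hr at 37 C. Add CellTiter-Glo, wait 30 min at room temperature, read luminescence.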

[12] = Cell Viability - LYMP2-023 (AID 975)
How it was run: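 2500 cells/well, 5 hr 37 C; cpd 24 hr 37 C; CellTiter-Glo, 30 min RT; luminescence. qHTS conc-response, Hill fit -> AC50. Pos ctrl tetraoctylammonium bromide.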

[13] = Cell Viability - LYMP2-025 (AID 976); also: series mostly up to about 92 µM
How it was run: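 Seed 2500 LYMP2-025 cells/well; 5 hr at 37 C; add compound; 24 hr at 37 C; add CellTiter-Glo; 30 min RT; read luminescence. AC50 from Hill-modelled concentration-response.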

[14] = Cell Viability - LYMP2-002 (AID 977); also: series mostly up to about 92 µM
How it was run: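 Luminescent ATP readout (CellTiter-Glo, 30 min room temperature) after 24 h compound exposure at 37 C of a human lymphoblastoid line, 2500 cells/well. AC50 values derived by standard Hill fitting of qHTS concentration-response data.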

[15] = Cell Viability - LYMP2-006 (AID 978); also: series mostly up to about 92 µM; nearly all actives have a fitted effect of over 60% in size
How it was run: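 Human lymphoblastoid cells (LYMP2-006), 2500/well in complete medium, were treated with compound for 24 hr at 37 C. Cellular ATP was read by CellTiter-Glo luminescence after 30 min, and AC50 values came from Hill-equation fits of concentration-response data.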

[16] = Cell Viability - LYMP2-007 (AID 979);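 also: cells exposed to compound for 24 h before reading; nearly all actives have a fitted effect of over 60% in size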
How it was run: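 Luminescent ATP signal (CellTiter-Glo) serves as the viability read-out after 24 hr compound treatment of lymphoblastoid cells in complete medium at 37 C. Concentration-response data were fitted to the Hill equation to give AC50 values.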

[17] = Cell Viability - LYMP2-008 (AID 980); also: nearly all actives have a fitted effect of over 60% in size
How it was run: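 qHTS, human lymphoblastoid line, 2500 cells/well; 5 hr preincubation, 24 hr compound, 37 C. CellTiter-Glo ATP luminescence. AC50 via Hill equation. Tetraoctylammonium bromide positive control.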

[18] = Cell Viability - LYMP2-010 (AID 981); also: nearly all actives have a fitted effect of over 55% in size
How it was run: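 Luminescent ATP signal (CellTiter-Glo) served as the viability read-out. Cells of the human lymphoblastoid line were treated with compound over a concentration range for 24 hours at 37 C, and AC50 values came from Hill-equation modeling.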

[19] = Cell Viability - LYMP2-012 (AID 982)
[20] = Cell Viability - LYMP2-005 (AID 967); also: series mostly up to about 92 µM
How it was run: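 Human lymphoblastoid LYMP2-005 cells, 2,500 per well in complete medium, rested 5 h at 37C then compound-treated 24 h at 37C. Intracellular ATP read by CellTiter-Glo luminescence after 30 min at room temperature; AC50 from Hill-equation fits of concentration-response data.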

Measured: outcome

NC(=O)c1ccccc1
inactive: [1] | [2] | [3] | [4] | [5] | [6] | [7] | [8] | [9] | [10] | [11] | [12] | [13] | [14] | [15] | [16] | [17] | [18] | [19]

CC(=O)C(C)=O
inactive: [1] | [2] | [3] | [4] | [20] | [5] | [6] | [7] | [8] | [9] | [10] | [11] | [12] | [13] | [14] | [15] | [16] | [17] | [18] | [19]
